Measured values: the supplement of paper PMC10503962

Tested on: Trichuris muris adult worms
Test: mean motility score (Paragon pixel variance) of adult worms (arbitrary units); higher = more motile worms, i.e. less anthelmintic effect; extreme values may be limits of the assay
Settings: 100 µM; 24 h
In short: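 Single adult Trichuris muris worms, collected from infected NOD SCID mice, were placed in 96-well plates with 100 μL RPMI-1640 plus antibiotics and drug at 100 μM (1% v/v DMSO), then kept at 37°C and 5% CO2 for 24 h. Plates were filmed on an automated phenotyping platform (200 frames, 100 ms apart). Motility score came from Paragon pixel-variance analysis, averaged across replicate wells. Each drug had three worms in three wells, run on three separate occasions, with vehicle and positive controls.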

Row | Structure (SMILES) | mean motility score
1 | CCOC(=O)Nc1ccc2c(c1)N(C(=O)CCN1CCOCC1)c1ccccc1S2.Cl [moricizine hydrochloride] | 5
2 | CCCN(CCc1cccs1)[C@H]1CCc2c(O)cccc2C1 [rotigotine] | 3100
3 | O=C(COc1ccc(Cl)cc1)N1CCN(Cc2ccc3c(c2)OCO3)CC1 [fipexide] | 241
4 | CCN(CC)CCNC(=O)c1cc(Cl)c(N)cc1OC [metoclopramide] | 3210
5 | Cc1nnc(NS(=O)(=O)c2ccc(N)cc2)s1 [sulfamethizole] | 3570
6 | Clc1ccc2c(c1)CCc1cccnc1C2=C1CCNCC1 [desloratadine] | 930
7 | CNCC[C@H](Oc1cccc2ccccc12)c1cccs1.Cl [duloxetine hydrochloride] | 2.67
8 | CCCCOc1ccc(OCCCN2CCOCC2)cc1.Cl [pramoxine hydrochloride] | 1260
9 | CC(=O)O [acetic acid] | 2710
10 | CC(C)c1ccc2oc3nc(N)c(C(=O)O)cc3c(=O)c2c1 [amlexanox] | 1570
11 | CC(=O)Nc1ccc(O)cc1 [acetaminophen] | 2180
12 | CO[C@H]1/C=C/O[C@@]2(C)Oc3c(C)c(O)c4c(O)c(c(/C=N/N5CCN(C)CC5)c(O)c4c3C2=O)NC(=O)/C(C)=C\C=C\[C@H](C)[C@H](O)[C@@H](C)[C@@H](O)[C@@H](C)[C@H](OC(C)=O)[C@@H]1C [rifampicin] | 1330
13 | Cn1cnc2c1c(=O)[nH]c(=O)n2C [theobromine] | 859
14 | NC(N)=O [urea] | 4760
15 | CC(C)(C)NC(=O)[C@H]1CC[C@H]2[C@@H]3CC[C@H]4NC(=O)C=C[C@]4(C)[C@H]3CC[C@]12C [finasteride] | 2080
16 | CCC1(c2ccccc2)C(=O)NCNC1=O [primidone] | 3160
17 | CCCCCCCCCCCCCCCCOP(=O)([O-])OCC[N+](C)(C)C [miltefosine] | 2810
18 | Cc1[nH]c(/C=C2\C(=O)Nc3ccccc32)c(C)c1CCC(=O)O [orantinib] | 3560
19 | Cl.Fc1ccc([C@@H]2CCNC[C@H]2COc2ccc3c(c2)OCO3)cc1 [paroxetine hydrochloride] | 1300

Row | Structure (SMILES) | mean motility score
20 | OC(CCCN1CCCCC1)(c1ccccc1)c1ccccc1 [diphenidol] | 1940
21 | NCCNCCNCCN [trientine] | 2070
22 | Cc1cc(C(C)(C)C)cc(C)c1C=C1NCCN1 [xylometazoline] | 3760
23 | C[C@@H](C(=O)O)c1ccc(-c2ccccc2)c(F)c1 [tarenflurbil] | 2130
24 | Clc1ccc(COC(Cn2ccnc2)c2ccc(Cl)cc2Cl)c(Cl)c1 (stereo not drawn) [miconazole] | 122
25 | NCCc1ccc(O)c(O)c1 [dopamine] | 3440
26 | CCN1CCCC1CNC(=O)c1cc(S(N)(=O)=O)ccc1OC (stereo not drawn) [sulpiride] | 2290
27 | O=C(O)COc1ccc(C(=O)c2cccs2)c(Cl)c1Cl [ticrynafen] | 3440
28 | Cc1nc(O)c(C#N)cc1-c1ccncc1 [milrinone] | 4250
29 | C/C=C(/C(=C/C)c1ccc(O)cc1)c1ccc(O)cc1 [dienestrol] | 3590
30 | CN(C)C(=N)N=C(N)N.Cl [metformin hydrochloride] | 4240
31 | Oc1ncc(F)c(O)n1 [fluorouracil] | 3090
32 | C[C@H](Cc1cc2c(c(C(N)=O)c1)N(CCCO)CC2)NCCOc1ccccc1OCC(F)(F)F [silodosin] | 3810
33 | Clc1cc(Cl)c(OCC#CI)cc1Cl [haloprogin] | 2180
34 | CCOC(=O)C1=C(C)NC(C)=C(C(=O)OC)C1c1cccc([N+](=O)[O-])c1 (stereo not drawn) [nitrendipine] | 0
35 | COc1cc(C(C)=O)ccc1OCCCN1CCC(c2noc3cc(F)ccc23)CC1 [iloperidone] | 1950
36 | N[C@@H](Cc1cc(I)c(Oc2ccc(O)c(I)c2)c(I)c1)C(=O)O [liothyronine] | 1020
37 | O=c1[nH]c(=O)n([C@H]2C[C@H](O)[C@@H](CO)O2)cc1F [floxuridine] | 2280
38 | COc1ccc([C@@H]2Sc3ccccc3N(CCN(C)C)C(=O)[C@@H]2OC(C)=O)cc1 [diltiazem] | 2070
